Screening data deposited in PubChem BioAssay by National Center for Advancing Translational Sciences (NCATS).
Sfp PPTase inh: qHTS Assay for Inhibitors of Bacillus subtilis Sfp phosphopantetheinyl transferase (PPTase); AID 1490, 2009; Biochemical Sfp PPTase activity, qHTS; Potency, µM, for inactives: largest response in the series, negative = inhibition, usual class: inhibitors; 310,000 tested, 3.5% active;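 further: the enzyme is Sfp with the accession as filed and its product quenches rhodamine fluorescence; 0% = enzyme reaction without inhibitor and -100% = no enzyme wells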
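Fluorescence-quenching assay: 15 nM Sfp-PPTase preincubated 15 min at room temperature with compound, then 5 uM rhodamine-CoA and 12.5 uM BHQ-2-labelled YbbR peptide added. Fluorescence (ex 525/em 598 nm) read at start and after 30 min; difference gives rate.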
Epigenetic derep: Quantitative High-Throughput Screen for Regulators of Epigenetic Control; murine LDR cells, GFP reporter derepression, 30 h; Potency, µM (highest dose often 53.9 µM), without a hit: at the top dose GFP activation, most hits filed as activators; 280,000 tested, 0.2% active; further: % of control where 0% means no effect; nearly all actives have a fitted effect of over 60% in size
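In this reporter-derepression format, murine cells bearing a silenced integrated CMV-GFP locus incubate with test compound (30 h, 37 C), then are washed and imaged; fluorescent objects of 20–120 um count as induced cells.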
Gal4-VP16 FLuc: VP16 counterscreen qHTS for inhibitors of ROR gamma transcriptional activity; AID 2546, 2010; 310,000 tested, 3.5% active; Potency, µM (top dose mostly 53.6 µM), without a hit: at the highest dose activity, negative = inhibition, most hits filed as inhibitors; Drosophila S2 Gal4-VP16 UAS-luciferase, luminescence, 20 h;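 further: Gal4-VP16 expression switched on by copper sulfate through the metallothionein promoter; on the % scale 0 is the no-effect control and ±100 the full control effect; nearly all actives have a fitted effect of over 50% in size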
RORgamma inh: qHTS for inhibitors of ROR gamma transcriptional activity. AID 2551, 2010. Nuclear receptor ROR-gamma (Mus musculus), P51450. Potency, µM (titrated, usually from 53.6 µM), inactives show top-dose activity change, negative = inhibition, most hits filed as inhibitors. Drosophila S2 Gal4-RORgamma UAS-luciferase reporter, 20 h. 310,000 tested, 5.4% active; further: on the % scale 0 is the no-effect control and ±100 the full control effect; nearly all actives have a fitted effect of over 60% in size
Target sequence (P51450 whole entry, looked up, the tested form may be a part): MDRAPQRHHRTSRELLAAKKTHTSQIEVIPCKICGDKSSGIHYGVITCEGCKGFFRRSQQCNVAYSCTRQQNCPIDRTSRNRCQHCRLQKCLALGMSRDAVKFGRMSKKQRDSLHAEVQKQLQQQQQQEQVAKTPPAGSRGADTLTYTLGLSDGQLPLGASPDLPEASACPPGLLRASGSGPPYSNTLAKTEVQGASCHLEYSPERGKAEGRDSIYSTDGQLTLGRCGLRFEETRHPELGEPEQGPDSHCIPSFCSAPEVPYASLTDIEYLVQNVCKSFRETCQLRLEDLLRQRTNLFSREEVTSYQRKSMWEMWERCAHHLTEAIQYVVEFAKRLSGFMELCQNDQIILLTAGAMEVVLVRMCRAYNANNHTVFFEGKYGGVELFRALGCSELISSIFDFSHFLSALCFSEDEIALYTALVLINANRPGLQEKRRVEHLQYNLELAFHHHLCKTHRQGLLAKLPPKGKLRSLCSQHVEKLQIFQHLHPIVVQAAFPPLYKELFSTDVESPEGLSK
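Stably transfected Drosophila Schneider cells are the test system, with ROR gamma fused to Gal4 and luciferase under UAS control; luminescence is read after 20 hr of 700 uM copper sulfate induction at ambient temperature.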
ClpP mod: qHTS Assay for Activators of ClpP. AID 651965, 2013. Potency, µM (doses to about 57.5 µM), for the others: at the top dose activity change, negative = active. purified B. subtilis ClpP, FRET peptide cleavage, 20 min. 340,000 tested, 1.9% active. ATP-dependent Clp protease proteolytic subunit (Bacillus subtilis (strain 168)), P80244; active means well fitted falling curve with a large enough effect; inconclusive means small, poorly fitted or top-dose-only effect; inactive means no such curve, though single readings can be large or run the other way; further: the source files actives as falling curves though it sought activators and does not explain the sign; nearly all actives have a fitted effect of over 65% in size
Target sequence (P80244 whole entry, looked up): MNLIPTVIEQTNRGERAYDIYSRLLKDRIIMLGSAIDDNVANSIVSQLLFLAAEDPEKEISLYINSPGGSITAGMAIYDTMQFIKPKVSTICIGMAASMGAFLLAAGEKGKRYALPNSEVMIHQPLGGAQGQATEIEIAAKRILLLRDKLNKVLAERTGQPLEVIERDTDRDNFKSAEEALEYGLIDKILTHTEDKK
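Buffer: 100 mM Tris/HCl pH8, 100 mM KCl, 0.05% low protease BSA, 2.5% glycerol, 0.01% Tween-20. ClpP 10 microg/mL final; 20 min RT; delta FRET normalized to ADEP and DMSO controls.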
PINK1 expr mod: A Quantitative High throughput Screen to Identify Chemical Modulators of PINK1 Expression. PINK1 immunofluorescence, high-content cytometry, 24 h. Potency, µM (titrated, usually from 76.6 µM), inactives show top-dose activation (PINK1 increase), actives largely listed as activators. 410,000 tested, 0.2% active. AID 624263, 2012; active means well fitted activation curve with a large enough effect; inconclusive means small, poorly fitted or top-dose-only effect; cell line not stated here; further: % of control where 0% means no effect; nearly all actives have a fitted effect of over 65% in size
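Readout is PINK1 immunofluorescence, quantified alongside mitochondrial, cell and nuclear markers by laser-scanning microplate cytometry. Cells from a stable line were exposed to compound titrations (5 concentrations) for 24 hours, with CCCP controls.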
Starred values were filed as active, the others as inactive; ? = inconclusive; . = no result given; [ ] = remark or other dose. An excerpt weighted towards active compounds, which were near 8.1% of everything screened. Unless noted, the call rests on the fitted dose curve; in most records, active means well fitted curve in the direction sought with a large enough effect; inconclusive means small, poorly fitted or top-dose-only effect, or another doubt; inactive means no such curve, though single readings can be large; an effect the other way counts as inactive or inconclusive. Potency means the concentration at half of the fitted maximal effect.

SMILES	Sfp PPTase inh	Epigenetic derep	Gal4-VP16 FLuc	RORgamma inh	ClpP mod	PINK1 expr mod
Cc1ccc(C(=O)/C=C2\NCCNC2=O)cc1	-8%	-1%	3%	?	0%	0%
CN(CCCC[C@H](CNCc1ccc(-c2ccccc2)cc1)N1C[C@H](c2ccccc2)N(CCc2ccc(Cl)c(Cl)c2)C(=O)C1=O)Cc1ccc(-c2ccccc2)cc1	22µM*	4%	?	?	.	.
O=C(OCCN1C(=O)c2cccc3c(N4CCOCC4)ccc(c23)C1=O)c1ccc(Cl)cc1	-7%	?	-1%	8%	4%	1%
COCc1ccc(C(=O)N2CCOc3c(cc(-c4cc(C)c5cccc(OC)c5n4)cc3OC)C2)o1	.	.	.	.	.	-1%
CCc1ccc(NC(=O)CN2C(C(=O)OC)=C(c3ccccc3)c3ccccc3S2(=O)=O)cc1	.	-1%	.	.	-1%	2%
CCCS(=O)(=O)NCCc1sc2nc(-c3ccc(F)cc3)nn2c1C	.	2%	.	.	2%	2%
CCc1sc(/C=C(/C#N)C(N)=S)cc1[N+](=O)[O-]	2.8µM*	0%	-8%	-9%	0%	0%
Cc1cccc(C(=O)Nc2ccccc2OCc2cc(=O)n3ccccc3n2)c1	.	-1%	.	.	4%	22%
O=C1/C(=C\c2ccccc2)SC(=S)N1CCC(=O)N1CCCCC1CCO (stereo not drawn)	-2%	.	1%	7%	0%	2%
CCOC(=O)Cn1c(=O)oc2cc(S(=O)(=O)N3CCN(c4cc(C)ccc4C)CC3)ccc21	.	-1%	.	.	0%	-2%
Cc1nc2ccccc2c2oc(C(=O)NCCN3CCCCC3C)cc12 (stereo not drawn)	11%	-1%	1%	-18%	4%	1%
CCNC(=S)NNc1nnc(-c2ccccc2)c(-c2ccccc2)n1	5%	.	?	13µM*	.	-1%
O=C1C2C3C=CC(CNS(=O)(=O)c4ccccc4[N+](=O)[O-])(O3)C2C(=O)N1c1ccccc1 (stereo not drawn)	28µM*	0%	11µM*	?	.	-2%
Cc1cc2oc(C(=O)Nc3ccc(S(N)(=O)=O)cc3)cc(=O)c2cc1C	.	3%	.	.	-2%	5%
O=C(Nc1sc2c(c1C(=O)O)CCC2)C(=O)N1CCOCC1	79µM*	.	19%	11%	1%	0%
COc1ccc2cc(/C=C/C(=O)c3ccco3)c(Cl)nc2c1	-6%	0%	?	?	.	.
Cn1c(SCC(=O)Nc2ccccc2)nc2c([nH]c3ccccc32)c1=O	-11%	-2%	13µM*	?	47%	4%
Cc1ccc(-c2nc(NCC3CCCO3)sc2C)cc1 (stereo not drawn)	-8%	0%	-10%	11µM*	-1%	6%
O=C(NC(=S)Nc1ccccc1C(F)(F)F)c1ccccc1F	-1%	1%	?	6.3µM*	.	4%
CC1(C)OC2OC(C(=O)N/N=C/c3cc(Br)ccc3O)C3OC(C)(C)OC3C2O1 (stereo not drawn)	3%	-2%	?	1.6µM*	-20%	1%
CC1=C(C)C[C@@]23CCCN2C(=O)CCC[C@H]3C1	-3%	0%[96.6 µM]	-5%[96.6 µM]	-24%[96.6 µM]	.	.
CC(C)=NOCc1ccc(-c2cn([C@@H]3COC[C@@H]3O)nn2)cc1	14µM*	0%[10.1 µM]	5%[10 µM]	3%[10 µM]	.	.
COc1ccc(CCn2c(=O)[nH]c3cc(C(=O)N4CCN(c5ccccn5)CC4)ccc3c2=O)cc1OC	9%	4%	2%	-12%	11µM*	7%
S=C(NCc1ccccc1)NC1CCCCC1	1%	-8%	18µM*	4µM*	-1%	1%
COCCN1CCN(C(=O)c2cnn(-c3nccc(-c4ccccc4OC)n3)c2-c2ccco2)CC1	.	.	.	.	.	0%
SMILES	Sfp PPTase inh	Epigenetic derep	Gal4-VP16 FLuc	RORgamma inh	ClpP mod	PINK1 expr mod
COc1ccc(NC(=O)c2cccc3c(=O)c4c([nH]c23)CCCC4)cc1	.	0%	.	.	1%	2%
CCN(CC)c1ccc2cc(/C(N)=N/NC(=O)c3cccs3)c(=O)oc2c1	3%	6.3µM*	30%	-12%	.	.
CC(=O)N(C(C)=O)c1ncnc2c1c(-c1ccc(Cl)cc1)nn2C(C)(C)C	-10%	-4%	-25%	11µM*	10%	10%
Cc1cc(C)n(C(C)CC(=O)Nc2ccc(C)c(N(C)C)c2)n1 (stereo not drawn)	.	3%	.	.	-1%	2%
CCOC(=O)C(Cc1ccc(O)cc1)Nc1nc2ccccc2o1 (stereo not drawn)	.	.	.	.	-3%	-4%
Cc1cccc(OCC(=O)NNc2c3ccccc3nc3ccccc23)c1	-16%	-1%	5µM*	3.5µM*	9%	19%[38.3 µM]
Cc1cc(C)c2cc(CN(CCCN(C)C)C(=S)NCc3ccccc3)c(=O)[nH]c2c1	-6%	2%	?	?	0%	0%
COc1cccc(-c2cc3c(c(OC)c2)OCCN(S(=O)(=O)c2ccccc2OC(F)(F)F)C3)n1	.	.	.	.	.	0%
CCOCCCn1c(SCC(=O)Nc2ccccc2OC)nc2c(oc3ccccc32)c1=O	.	0%	.	.	0%	-1%
Oc1cccc(-c2nc3c4c(ncn3n2)-c2ccccc2CC42CCCC2)c1	4%	7%	25µM*	?	-22%	?
COc1ccc(-c2nc3scc(CCNS(=O)(=O)c4ccc(C)cc4)n3n2)cc1	.	0%	.	.	-4%	0%
N#Cc1nc(-c2ccc(OCc3ccccc3Cl)cc2)oc1N1CCC(C(N)=O)CC1	.	.	.	.	4%	-1%
CCOC(=O)C1=C(C)C/C(=N\NC(=O)c2ccccc2O)CC1	22%	-3%	10µM*	5µM*	-4%	1%
Cc1ccc(C(C)C)c(OC/C(O)=C(\C#N)c2nc3ccccc3[nH]2)c1	18%	0%	?	2.2µM*	0%	?
CC(C)(C)c1ccc(OCCOc2ccc(C(C)(C)C)cc2NC=O)c(NC=O)c1	56µM*	-1%	?	?	3%	1%
S=C(NCCc1ccccc1)NCCc1ccccc1	11%	-1%	10µM*	7.1µM*	-2%	-2%
CCS(=O)(=O)N1CCc2cc(C(=O)Nc3ccc(OC)cc3OC)ccc21	.	7%	.	.	0%	2%
O=C(N/N=C/c1ccc[nH]1)c1ccc(O)cc1	5%	0%	?	8.9µM*	.	0%
Cc1[nH]n(C(N)=S)c(=O)c1N=Nc1cccc(Cl)c1	6%	.	1.6µM*	0.28µM*	0%	0%
CC1CCc2c(sc(NC(=O)CCCn3cnc([N+](=O)[O-])n3)c2C(N)=O)C1 (stereo not drawn)	4%	-2%	-2%	28%	.	-1%
